JMJD2A Tudor inh – JMJD2A Tudor domain (human) inhibition; O75164; AlphaScreen JMJD2A-Tudor / H3K4me3 peptide binding; Potency, µM (doses to about 114 µM), for inactives: at the top dose activity change, negative = inhibition, actives largely listed as inhibitors; 4.4% of 390,000 active; further: potency means the concentration at half of the fitted maximal effect; on the % scale 0 is the no-effect control and ±100 the full control effect; nearly all actives have a fitted effect of over 50% in size
Target sequence (O75164 whole entry, looked up, the tested form may be a part): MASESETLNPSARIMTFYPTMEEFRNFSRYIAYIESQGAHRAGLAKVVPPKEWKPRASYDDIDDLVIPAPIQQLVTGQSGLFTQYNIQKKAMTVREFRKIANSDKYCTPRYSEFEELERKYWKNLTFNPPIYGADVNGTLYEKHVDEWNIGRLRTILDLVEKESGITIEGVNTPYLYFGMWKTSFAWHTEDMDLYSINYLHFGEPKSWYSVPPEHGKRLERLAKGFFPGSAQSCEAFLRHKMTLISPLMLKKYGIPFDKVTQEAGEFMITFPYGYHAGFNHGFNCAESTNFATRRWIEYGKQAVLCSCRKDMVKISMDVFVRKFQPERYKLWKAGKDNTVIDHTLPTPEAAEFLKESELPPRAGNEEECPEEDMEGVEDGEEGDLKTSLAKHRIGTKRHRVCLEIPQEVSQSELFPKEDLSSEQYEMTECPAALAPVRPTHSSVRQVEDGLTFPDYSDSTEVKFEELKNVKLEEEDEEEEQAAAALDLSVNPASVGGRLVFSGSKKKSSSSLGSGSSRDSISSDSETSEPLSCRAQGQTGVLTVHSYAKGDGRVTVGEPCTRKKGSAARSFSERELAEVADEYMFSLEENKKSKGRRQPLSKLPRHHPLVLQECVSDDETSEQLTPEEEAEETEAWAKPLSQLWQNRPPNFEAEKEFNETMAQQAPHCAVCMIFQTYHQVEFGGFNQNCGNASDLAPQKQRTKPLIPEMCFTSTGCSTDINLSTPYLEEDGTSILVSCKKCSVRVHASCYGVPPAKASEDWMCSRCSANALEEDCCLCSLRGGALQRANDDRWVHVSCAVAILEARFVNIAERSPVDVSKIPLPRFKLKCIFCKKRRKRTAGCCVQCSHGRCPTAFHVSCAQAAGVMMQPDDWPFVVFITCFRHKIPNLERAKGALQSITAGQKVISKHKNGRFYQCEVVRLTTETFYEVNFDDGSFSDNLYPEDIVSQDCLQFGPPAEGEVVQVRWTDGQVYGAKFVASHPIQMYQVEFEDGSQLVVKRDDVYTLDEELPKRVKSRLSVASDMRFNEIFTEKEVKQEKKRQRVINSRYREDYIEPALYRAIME
G9a inh – G9a (human) methyltransferase inhibition. 8.8% of 350,000 active. Potency, µM (top dose mostly 102 µM), for the others: at the highest dose activity, negative = inhibition, hits mostly inhibitors. Q96KQ7. G9a H3K9 monomethylation, AlphaScreen, 2 h; further: potency means the concentration at half of the fitted maximal effect; on the % scale 0 is the no-effect control and ±100 the full control effect; nearly all actives have a fitted effect of over 75% in size
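Step 1: enzyme (final 20 nM) with compound, 15 min RT. Step 2: substrate peptide 500 nM and SAM 20 uM, 2 h RT. Step 3: anti-H3K9me1 antibody and AlphaScreen beads, 10 min, then plate read.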
HP1b binding inh – blocks HP1-beta chromodomain binding to methylated histone tails; P83916; AlphaScreen HP1-beta / biotin-H3K9me3 peptide binding; Potency, µM (top dose mostly 114 µM), for the others: top-dose activity change, negative = inhibition, most hits filed as inhibitors; 0.56% of 390,000 active; AID 540317; further: potency means the concentration at half of the fitted maximal effect; nearly all actives have a fitted effect of over 70% in size
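AlphaScreen: HP1-beta (50 nM) preformed 30 min with biotin-H3(1-18)K9me3 peptide (50 nM) in PBS pH 7.4, 0.01% Tween-20. Compound added for 30 min at RT, then streptavidin donor/nickel chelate acceptor beads (10 ug/mL) for 30 min.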
Six1-Eya2 inh – inhibitors of human Six1/Eya2 interaction; Q15475+O00167; AlphaScreen GST-Six1/His-Eya2 binding, biochemical; hits give low values; activity change, % (test concentration not listed); 0.56% of 360,000 active; AID 651725; in the data active means activity change below about -65%; inconclusive means mostly about -30% to -63%; further: on the % scale 0 is the no-effect control and ±100 the full control effect
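GST-Six1 + His-Eya2 (5X stock: 250/500 nM); Tris pH 8.0, 300 mM NaCl, 0.05% BSA, 0.02% Tween 20; GSH donor/Ni acceptor beads; 1 h 37 °C dark; AlphaScreen readout.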
BAZ2B block – blocks human BAZ2B; Potency, µM (top dose mostly 114 µM), inactives show at the highest dose activity change, negative = inhibition, most hits filed as inhibitors; 4.4% of 360,000 active; Q9UIF8; AID 504333; AlphaScreen BAZ2B-H3K14Ac peptide displacement; further: potency means the concentration at half of the fitted maximal effect; on the % scale 0 is the no-effect control and ±100 the full control effect; nearly all actives have a fitted effect of over 60% in size
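AlphaScreen displacement of biotin-H3(5-23)K14Ac peptide (50 nM final) from BAZ2B (50 nM final) in PBS pH 7.4, 0.01% Tween-20; complex preformed 30 min RT, then compounds (top 110 uM) 30 min RT, beads 20 min dark.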
CtBP-E1A blk – CtBP/E1A binding inhibition; AlphaScreen GST-E1A/His-CtBP binding, 1536-well; hits give low values; 0.49% of 340,000 active; activity change, % (test concentration not listed); in the data active means activity change below about -65%; inconclusive means mostly about -30% to -63%; further: on the % scale 0 is the no-effect control and ±100 the full control effect
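AlphaScreen with 125 nM GST-E1A and 125 nM His-CtBP (5X stocks) in Tris pH 8.0, 300 mM NaCl, BSA, Tween 20, TCEP. Compounds preincubated 2 h at 37 deg C, then glutathione donor/nickel acceptor beads added for 1 h at 37 deg C in dark.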
The depositor's hits bear a star; ? = inconclusive; nt = no result shown; ! = a repeat was not active; [ ] = another dose, or the depositor's remark. Shown are actives, neighbours in structure and some others; about 10% of the full set was active somewhere. Unless noted, the call rests on the fitted dose curve; in most records, active means well fitted inhibition curve with a large enough effect; inconclusive means small, poorly fitted or top-dose-only effect; inactive means no such curve, though single readings can be large or run the other way.

SMILES	JMJD2A Tudor inh	G9a inh	HP1b binding inh	Six1-Eya2 inh	BAZ2B block	CtBP-E1A blk
Cc1ccc(/C=C2\SC(=S)N(/N=C/c3cc([N+](=O)[O-])ccc3O)C2=O)o1	56.2µM*	6.31µM*	44.7µM*	-88.9*	11.2µM*	-92.6*
O=c1c2c(O)cc(O)cc2oc2ccc(O)c(O[C@@H]3O[C@H](CO)[C@@H](O)[C@H](O)[C@H]3O[C@H]3O[C@H](CO)[C@@H](O)[C@H](O)[C@H]3O)c12	-14.3%	-3.2%[12.7 µM]	2.0%	-1.0	3.4%	5.5
NC(=O)Cc1nc(-c2ccc(F)cc2)cs1	-11.0%	22.4µM*	-5.8%	9.5	-6.8%	nt
Cc1cc(C(=O)COC(=O)C2=COCCO2)c(C)n1-c1cccc(F)c1	-34.4%	56.2µM*	-16.9%	-16.5	?	-14.9
COc1ccc(C2(C)NC(=O)N(CC(=O)NCc3ccccc3)C2=O)cc1OC (centres undefined)	-14.0%	42.6%	-19.7%	7.2	4.5%	5.6
CCOC(=O)c1c(C)[nH]c(C2=NNC(=NC3CC3)SC2)c1C	?	17.8µM*	?	-10.8	-31.7%	-12.3
O=C(O)c1cccc2c1C(=O)c1cccc3snc-2c13	-23.1%	56.2µM*	7.4%	-27.1	-18.9%	-21.8
Cc1cc2c(s1)c1cnn(Cc3ccc(C(C)(C)C)cc3)c(=O)c1n2C	-7.5%	nt	nt	nt	nt	nt
Cc1noc(C)c1-c1cc(NC2CCNCC2)ncn1	nt	-13.2%[0.501 µM]	nt	nt	nt	nt
Cc1ccc(CNc2ccc3cc(S(=O)(=O)N4CCCCC4)ccc3n2)cc1	3.6%	-4.9%[59 µM]	18.1%	nt	3.4%	nt
CCN(CC)c1ccc(NC(=O)c2ccccc2OCC(=O)OC)cc1	20µM*	nt	?	?	31.6µM*	?
Cc1ccc(CC(=O)Nc2ccc3c(c2)N(C)C(=O)c2ccccc2S3)cc1	?	3.98µM*	?	nt	?	nt
O=C(COC(=O)C1Cc2ccccc2CN1C(=O)c1ccccc1)Nc1ccc(SC(F)F)cc1 (centres undefined)	-32.2%	79.4µM*	?	5.1	-12.1%	5.5
Cc1cc(=O)n(CC(=O)N2CCCCC2)c2c1c(C)nn2C	-21.7%	16.0%[59 µM]	5.4%	nt	-3.1%	nt
O=C(Nc1nnc(S(=O)(=O)N2CCCC2)s1)c1ccc(F)cc1	-3.6%	-22.4%[59 µM]	31.6%	nt	-17.1%	nt
CC1=NN(c2ccccc2)C(=O)/C1=C/c1ccc[nH]1	15.8µM*	22.4µM*	15.8µM*	-10.4	11.2µM*	3.6
COc1cc(/C=C/c2nc(C#N)c(NC3CCCCC3)o2)cc(OC)c1OC	-6.0%	-0.9%[59 µM]	-16.4%	nt	?	nt
O=C(O)c1ccc(/C=N/NC(=O)c2cc(-c3ccc4c5c(cccc35)CC4)n[nH]2)cc1	?	?	-13.6%	?	50.1µM*	-17.8
CCNc1ncc2nc(-c3ccc(OC)cc3)c(=O)n(Cc3ccc(F)cc3)c2n1	nt	0.5%[0.501 µM]	nt	nt	nt	nt
CC[C@@]1(O)C(=O)OCc2c1cc1n(c2=O)Cc2cc3c([N+](=O)[O-])cccc3nc2-1	nt	-4.0%[12.7 µM]	nt	nt	nt	nt
Cc1onc(-c2ccccc2)c1-c1n[nH]c(=S)n1-c1ccccc1Cl	-28.1%	23.2%[0.501 µM]	21.7%	-0.3	-25.6%	4.0
S=c1[nH]nc(-c2cccs2)n1/N=C/c1c(Cl)cccc1Cl	?	1.26µM*	-23.9%	-21.0	-33.9%	11.3
O=C1Nc2ccccc2N2CCCC12 (centres undefined)	nt	20µM*	nt	nt	-22.7%	nt
COc1ccc(CNC(=O)C(Cc2ccccc2)NS(=O)(=O)c2ccc3c(c2)CCN3C(C)=O)cc1 (centres undefined)	-19.3%	10.1%[59 µM]	31.9%	nt	nt	nt
COc1ccc(NC(=O)N(C)C[C@H]2Oc3c(NC(=O)Cc4ccccc4)cccc3C(=O)N([C@H](C)CO)C[C@@H]2C)cc1	-15.0%	nt	26.8%	2.9	nt	5.6
SMILES	JMJD2A Tudor inh	G9a inh	HP1b binding inh	Six1-Eya2 inh	BAZ2B block	CtBP-E1A blk
CCn1ccnc1CN(C)Cc1cn(-c2cccc(C)c2)nc1-c1cccc(F)c1	50.1µM*	11.2µM*	?	?	35.5µM*	0.0
O=C(Nc1ccc(Br)cc1)c1ccco1	0.6%	14.0%[12.7 µM]	7.9%	-6.3	6.9%	0.0
COc1ccc(C(=O)Nc2ccc(S(=O)(=O)N3CCCCC3)cc2)cc1OC	79.4µM*	-10.7%[59 µM]	?	-25.4	-10.0%	?
COc1ccccc1NC(=O)c1nc[nH]c1C(=O)Nc1ccccc1OC	-10.8%	11.2µM*	?	0.0	?	-3.4
CS(=O)(=O)Nc1cccc(NC(=O)C2Cc3c(-c4ccccc4)ccnc3O2)c1 (centres undefined)	nt	nt	nt	7.6	nt	-20.6
O=C(N/N=C1\CC2CC=CC12)c1ccc(O)cc1 (centres undefined)	-6.9%	13.2%	22.3%	-6.2	nt	-10.5
CC(=O)C1=NN(c2ccccc2)C(c2cccs2)N1c1ccc(N(C)C)cc1 (centres undefined)	14.1µM*	28.2µM*	?	?	44.7µM*	?
Cc1ccc(-c2cn3c(n2)sc2cc(C(=O)NC4CCCc5ccccc54)ccc23)cc1 (centres undefined)	-2.6%	3.5%[59 µM]	76.6%	nt	-3.9%	nt
C=CCn1c(SCC(=O)c2ccc(O)c(O)c2)nnc1-c1cccnc1	-22.8%[11.4 µM]	nt	25.1µM*	?	35.5µM*	0.8
C=CCn1c(SCC(=O)O)nnc1-c1cccc(Cl)c1	3.7%	1.6%[12.7 µM]	54.8%	29.3	2.2%	0.0
Cc1cc(C(=O)COC(=O)c2ccco2)c(C)n1Cc1ccco1	?	?	?	-20.6	nt	nt
COc1ccc(C(=O)NC2CCCCCCC2)cc1OC	-6.5%	nt	61.9%	-7.4	nt	2.5
CC(=O)Nc1ccc(N=Cc2c(O)ccc3ccccc23)cc1	-26.9%	1.78µM*	0.5%	0.8	-25.1%	nt
O=[N+]([O-])c1cc(F)cc(F)c1Nc1ccc(F)cc1	35.5µM*	nt	?	?	nt	-66.7*
O=C(OCC#CCSc1nnc(-c2cccc3ccccc23)o1)c1ccsc1	29.3%	nt	nt	nt	nt	nt
Cc1occc1C(=O)NCc1ccc2c(c1)OCO2	-29.2%	11.0%[12.7 µM]	6.3%	-0.3	-4.5%	-2.5
Cc1[nH]n(-c2ccccc2)c(=O)c1/C=N/NC(=O)c1cccc(F)c1	79.4µM*	25.1µM*	45.4%	-92.3*	79.4µM*	nt
OCCN(CC#CC(O)(c1ccccc1)c1cccc(F)c1)CCO (centres undefined)	?	nt	-4.8%	12.6	79.4µM*	9.3

Compound activity from PubChem.
